Data on nine molecules can be found in PubChem BioAssay (NCATS).

The subject of assay [1] is Zika virus NS2B-NS3 protease (unlinked complex). Description: Primary screen GU Rhodamine qHTS for Zika virus inhibitors: Unlinked NS2B-NS3 protease assay (AID 1347159). Also: nearly all actives have a fitted effect of over 60% in size. Conditions: Recombinant ZIKV NS2B-NS3 protease, Rhodamine110 substrate fluorescence; series mostly up to 107 µM. In a few lines: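 In dose–response format, inhibition of unlinked protease (25 nM) was measured with 1.5 microM bis-peptide Rhodamine110 substrate. Aprotinin served as the intraplate control.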
For orientation: qHTS replaces the single test concentration by a dilution series.

Assay [2] relates to Zika virus NS2B-NS3 protease (linked construct). Nature of the assay: Primary screen NINDS Rhodamine qHTS for Zika virus inhibitors (AID 1347160). Also: nearly all actives have a fitted effect of over 55% in size. Conditions: purified NS2B-NS3 protease, Rhodamine110 substrate fluorescence; series mostly up to 57.1 µM. In short, it runs like this:
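Each compound, titrated, sat 15 min with 25 nM linked protease before 1.5 microM Rhodamine110 substrate went in. Fluorescence gain over the next 15 min, in pH 8.0 Tris with Tween 20, gave Hill-fitted curves.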

Records with an inconclusive call do not appear. Entries that show only a call come without a potency. Activity calls are given as the source filed them. Calls follow the shape of the dose curve; as a rule, active = well fitted inhibition curve with a large enough effect; inconclusive = small, poorly fitted or top-dose-only effect; inactive = no such curve, though single readings can be large or run the other way.

In the case of `CCCCCCCCn1cc(CN(CC)CC)c2cc(-c3cnc(N)nc3)ccc21`, the Potency result in assay [1] and in assay [2] was “inactive” in each case.
Regarding `Clc1ccc(Cn2c(Cc3ccccc3)nc3ccccc32)cc1`, the Potency entry in assay [1] and in assay [2] was “inactive” in each case.
With `C=C(C)C(=O)O[C@H]1[C@H]2C(=C)C(=O)O[C@@H]2C[C@@H](C)[C@@H]2O[C@@H]2C(=O)[C@](C)(O)[C@@H]1OC(=O)C(=C)C`, the Potency result in assay [1] and in assay [2] was “inactive” throughout.
On to `C=C(C(=O)O[C@H]1C/C(C)=C/CC/C(CO)=C/[C@H]2OC(=O)C(=C)[C@H]12)C(O)CO` (stereo partly drawn), for which the Potency entry in assay [1] and in assay [2] was “inactive” each time.
On to `C=C(C)[C@@H]1CC[C@]2(C(=O)O)CC[C@]3(C(=O)O)[C@H](CCC4[C@@]5(C)CCC(=O)C(C)(C)C5CC[C@]43C)C12` (stereo partly drawn), for which the Potency result in assay [1] and in assay [2] was “inactive” in each case.
On to `CC(C)C[C@@H]1NC(=O)[C@@H]2C[C@@]34C[C@@H]5[C@@]6(C)CCCC(C)(C)C6CC[C@@]5(C)N(c5ccccc53)[C@H]4N2C1=O` (stereo partly drawn), for which the Potency result in assay [1] and in assay [2] was “inactive” each time.
Consider `CC[C@H]1CN(c2nc(N)c(C(N)=O)nc2Cl)CCN1C1CCN(Cc2ccc(Cl)cc2)CC1`, for which the Potency entry in assay [1] and in assay [2] was “inactive” each time.
In the case of `CC(CCC1(O)OC2CC3C4CC=C5CC(O[C@@H]6O[C@H](CO)[C@@H](O[C@@H]7O[C@@H](C)[C@H](O)[C@@H](O)[C@H]7O)[C@H](O)[C@H]6O[C@@H]6O[C@@H](C)[C@H](O)[C@@H](O)[C@H]6O)CCC5(C)C4CCC3(C)C2C1C)CO[C@@H]1O[C@H](CO)[C@@H](O)[C@H](O)[C@H]1O` (stereo partly drawn), the Potency entry in assay [1] and in assay [2] was “inactive” in each case.
For the molecule `CNc1cccc(CCOc2ccc3c(c2)CN(CC(F)(F)F)C(=O)[C@H](CC(=O)O)C3)n1`, the Potency entry in assay [1] and in assay [2] was “inactive” in each case.
